Laboratory results published in PubChem BioAssay (NCATS).
“And” between values parts separate entries of the source, which are not always exact repeats. Equal values may be shown once. Results filed as inconclusive are left out. The source made the active and inactive calls. Unless noted, calls come from the whole dose curve; as a rule, active = well fitted curve in the direction sought with a large enough effect; inconclusive = small, poorly fitted or top-dose-only effect, or another doubt; inactive = no such curve, though single readings can be large; an effect the other way counts as inactive or inconclusive.

Key:
[1] = target: Alpha-galactosidase A (Homo sapiens) (UniProt P06280); test: Counterscreen for Glucocerebrosidase Inhibitors: qHTS Assay for Human alpha-Galactosidase at pH 4.5 (AID 992); note: 0% is about no effect
Method in brief: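 Steps: enzyme (2 nM final), then compound across 0.7 nM to 77 uM, then 80 uM fluorogenic galactopyranoside substrate; incubate 20 min at room temperature; quench at pH 10; measure fluorescence at 365/440 nm.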

[2] = Validation of Assay for Modulators of Lamin A Splicing (AID 1459; active = well fitted curve in the direction sought with a large enough effect in the signal ratio; the % refers to the signal ratio;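 note: cells exposed to compound for two days before reading; 0% is about no effect; ratio rise marks activators and ratio drop marks inhibitors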)
Method in brief: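 HeLa S3 lamin A-EGFP/DsRed2 stable clone, 600 cells/well, Opti-MEM 2% FBS; compounds by pin tool; 48 hrs, 37 °C/5% CO2; Acumen 488 nm scan, objects 10-100 um; GFP/RFP intensity ratio.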

[3] = target: DNA repair nuclease/redox regulator APEX1 (Homo sapiens) (UniProt P27695); test: qHTS Validation Assay for Inhibitors of the Human Apurinic/apyrimidinic Endonuclease 1 (APE1) (AID 1705; note: potency is the fitted concentration of half-maximal effect;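 for activity change, negative = inhibition: TAMRA fluorescence gain over two minutes as APE1 cuts a quenched THF abasic duplex; % is set by controls: 0 for no effect and ±100 for the full control effect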)
Method in brief: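 qHTS, 1536-well. APE1 + cpd 15 min RT → 50 nM TAMRA/BHQ-2 THF-abasic dsDNA substrate → kinetic fluorescence, 3 reads/60 s; delta(read3−read1) = reaction progress. No-enzyme buffer = negative control.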

[4] = Counterscreen for APE1 Inhibitors: Fluorescent Dye Displacement Validation Assay (AID 1707); note: potency is the fitted concentration of half-maximal effect;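 for activity change, negative = inhibition: plate controls were ThO with dsDNA and no compound for no effect and ThO without dsDNA for full effect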
Method in brief: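 Reaction mixture of 250 nM Thiazole Orange and 50 nM double-stranded abasic-site DNA was dispensed, compounds were pin-transferred, and fluorescence was read at endpoint (480 nm ex, 540 nm em). Reduced fluorescence indicated dye displacement by DNA binding.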

[5] = target: Endonuclease 4 (Escherichia coli (strain K12)) (UniProt P0A6C1); test: Counterscreen for APE1 Inhibitors: qHTS Validation Assay for Inhibitors of Endonuclease IV (AID 1708); note: potency is the fitted concentration of half-maximal effect; for activity change, negative = inhibition: % is set by controls: 0 for no effect and ±100 for the full control effect
Method in brief: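 Read-out: fluorescence rise (ex 525/em 598 nm) from incision of a TAMRA/BHQ-2 double-stranded THF abasic-site substrate (50 nM), measured kinetically; third-minus-first read difference gave reaction progress. Enzyme 2 nM.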

[6] = qHTS for differential inhibitors of proliferation of Plasmodium falciparum line 7G8 (AID 1815);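 note: parasite growth measured after three days of incubation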; note: potency is the fitted concentration of half-maximal effect;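 for activity change, negative = inhibition: plate controls were vehicle wells for no effect and reference inhibitor wells for full effect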
[7] = qHTS for differential inhibitors of proliferation of Plasmodium falciparum line GB4 (AID 1816); conditions: Potency: Plasmodium falciparum GB4 proliferation inhibition;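 note: parasite growth measured after 72 h incubation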; note: potency is the fitted concentration of half-maximal effect;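 for activity change, negative = inhibition: 0% = vehicle DMSO and -100% = reference inhibitor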
[8] = target: alpha-glucosidase (Oryza sativa, rice) (UniProt Q653V4); test: Counterscreen for Glucocerebrosidase Inhibitors: qHTS Assay for Rice alpha-Glucosidase at pH 5.0 (AID 997);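 note: 0% = full activity with enzyme and -100% = basal without enzyme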
Method in brief: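 Endpoint fluorogenic assay at pH 5.0: compounds (0.7 nM to 77 uM) titrated against 4 nM rice enzyme and 400 uM 4-MU-alpha-glucoside for 20 min at room temperature; NaOH/glycine stop, read ex 365/em 440 nm, Hill-fitted AC50.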

[9] = target: Alpha-galactosidase (Coffea arabica) (UniProt Q42656); test: Counterscreen for Glucocerebrosidase Inhibitors: qHTS Assay for Coffee Bean alpha-Galactosidase at pH 5.9 (AID 998);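 note: plate controls were uninhibited enzyme for no effect and no-enzyme basal signal for full effect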
Method in brief: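 Enzyme 2 nM + cpd (0.7 nM–77 uM titration) + 4-MU-alpha-Gal 80 uM, pH 5.9 citrate/Tween-20, RT 20 min, NaOH/glycine stop pH 10, fluor 365/440. Normalized to no-enzyme and full-activity controls; Hill-fit AC50.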

[10] = qHTS Assay for Lipid Storage Modulators (AID 1519; calls by dose curve; for activity change, negative = inhibition: % is set by controls: 0 for no effect and ±100 for the full control effect); conditions: Drosophila S3 cells, BODIPY lipid droplet/cell ratio, laser cytometry, cells loaded with oleic acid; for activity change, negative = inhibition: at 57.5 µM (top of the series)
Method in brief: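 Cells seeded at 5,000 per well were treated with compounds over a concentration series and loaded with oleic acid (400 uM, as added). Lipid droplet fluorescence (488 nm excitation, 500-530 nm channel) was read by laser-scanning cytometry and normalized to 20 uM Triacsin C.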

[11] = Cell Viability - LYMP2-010 (AID 981);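 note: cells exposed to compound for 24 hours at 37 °C; nearly all actives have a fitted effect of over 55% in size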; note: potency is the fitted concentration of half-maximal effect
Method in brief: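 This 24 hr viability screen uses LYMP2-010 lymphoblastoid cells, quantifies ATP via luciferase luminescence, and derives AC50 from Hill fits of qHTS concentration-response data.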

[12] = Cell Viability - LYMP2-012 (AID 982);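 note: cellular ATP by luciferase luminescence where a drop means cytotoxicity; cells exposed to compound for one day before reading; nearly all actives have a fitted effect of over 55% in size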; note: potency is the fitted concentration of half-maximal effect
[13] = Cell Viability - LYMP2-014 (AID 983);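 note: cells exposed to compound for 24 h at 37 °C; plate controls were DMSO only for no effect and 92 µM tetraoctylammonium bromide for full effect; nearly all actives have a fitted effect of over 50% in size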
Method in brief: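 Quantitative HTS in lymphoblastoid cells: 24 hr compound exposure, then CellTiter-Glo ATP luminescence. Positive control was tetraoctylammonium bromide, 6.4pM to 92 uM.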

[14] = Cell Viability - LYMP2-016 (AID 984);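 note: cells exposed to compound for 24 hours at 37 °C; % is set by controls: 0 for no effect and ±100 for the full control effect; nearly all actives have a fitted effect of over 55% in size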
Method in brief: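 Cells were seeded at 2500 per well and rested 5 hr before a 24 hr compound exposure at 37 C. Viability was then gauged as cellular ATP by luciferase luminescence, with AC50 values fitted to the Hill equation.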

[15] = Cell Viability - LYMP2-022 (AID 987); note: nearly all actives have a fitted effect of over 55% in size; note: potency is the fitted concentration of half-maximal effect
Method in brief: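 In this qHTS cytotoxicity screen, compound titrations were incubated 24 hr at 37 C with human lymphoblastoid cells in complete medium. Luciferase-based ATP luminescence provided the viability signal.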

[16] = Cell Viability - LYMP2-024 (AID 988); note: nearly all actives have a fitted effect of over 60% in size; note: potency is the fitted concentration of half-maximal effect
Method in brief: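 Cells at 2500 per well received compound for 24 hr after a 5 hr settling period. Viability was scored by CellTiter-Glo luminescence, with AC50 from Hill fits.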

[17] = Cell Viability - LYMP2-026 (AID 989);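 note: cells exposed to compound for 24 h at 37 °C; % is set by controls: 0 for no effect and ±100 for the full control effect; nearly all actives have a fitted effect of over 50% in size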
Method in brief: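 Acute toxicity screen in complete culture medium, with 24 hr compound exposure at 37 C. Viability read as cellular ATP via luciferase reaction, with tetraoctylammonium bromide (6.4pM to 92 uM) as positive control.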

[18] = Cell Viability - LYMP1-002 - Assay at 40 hr (AID 994);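 note: 0% = DMSO only and full inhibition = 92 µM tetraoctylammonium bromide; nearly all actives have a fitted effect of over 60% in size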
Method in brief: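 Concentration-dependent ATP loss after 40 hr treatment at 37 C defined toxicity; AC50 values were obtained by fitting the standard Hill equation.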

[19] = Cell Viability - LYMP2-018 (AID 985);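 note: plate controls were DMSO only for no effect and tetraoctylammonium bromide at 92 µM for full effect; nearly all actives have a fitted effect of over 50% in size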
Method in brief: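 In this qHTS viability assay, cells are treated for 24 hr and cellular ATP is quantified by luciferase-based luminescence, with tetraoctylammonium bromide as positive control.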

[20] = Cell Viability - LYMP2-020 (AID 986)
Method in brief: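 Cells at 2500 per well receive a 24 hr compound exposure at 37 C. Viability is measured as ATP-dependent luciferase luminescence, with AC50 modeled from qHTS concentration-response curves.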

[21] = measured here: cell count channel max response
[22] = measured here: lipid channel max response

Alpha-galactosidase A (Homo sapiens), sequence (P06280 whole entry, looked up): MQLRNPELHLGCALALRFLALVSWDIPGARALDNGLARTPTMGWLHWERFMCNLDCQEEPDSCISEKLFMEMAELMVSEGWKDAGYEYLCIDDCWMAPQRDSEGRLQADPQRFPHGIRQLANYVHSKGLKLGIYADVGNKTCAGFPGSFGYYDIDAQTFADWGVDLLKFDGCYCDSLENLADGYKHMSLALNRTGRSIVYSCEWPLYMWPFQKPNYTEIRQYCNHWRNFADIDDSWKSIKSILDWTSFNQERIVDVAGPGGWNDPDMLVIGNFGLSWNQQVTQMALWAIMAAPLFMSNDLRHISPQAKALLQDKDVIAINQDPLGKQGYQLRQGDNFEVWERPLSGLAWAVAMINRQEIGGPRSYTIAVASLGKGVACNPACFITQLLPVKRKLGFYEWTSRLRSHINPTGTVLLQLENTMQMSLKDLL
DNA repair nuclease/redox regulator APEX1 (Homo sapiens), sequence (P27695 whole entry, looked up): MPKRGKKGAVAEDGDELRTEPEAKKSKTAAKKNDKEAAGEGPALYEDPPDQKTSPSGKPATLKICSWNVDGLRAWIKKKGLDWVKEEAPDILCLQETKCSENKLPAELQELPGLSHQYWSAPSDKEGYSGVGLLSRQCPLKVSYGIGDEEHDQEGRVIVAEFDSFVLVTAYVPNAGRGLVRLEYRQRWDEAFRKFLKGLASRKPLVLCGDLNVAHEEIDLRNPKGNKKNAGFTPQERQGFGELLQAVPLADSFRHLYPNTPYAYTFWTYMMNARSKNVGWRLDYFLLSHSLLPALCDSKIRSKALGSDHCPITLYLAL
Alpha-galactosidase (Coffea arabica), sequence (Q42656 whole entry, looked up): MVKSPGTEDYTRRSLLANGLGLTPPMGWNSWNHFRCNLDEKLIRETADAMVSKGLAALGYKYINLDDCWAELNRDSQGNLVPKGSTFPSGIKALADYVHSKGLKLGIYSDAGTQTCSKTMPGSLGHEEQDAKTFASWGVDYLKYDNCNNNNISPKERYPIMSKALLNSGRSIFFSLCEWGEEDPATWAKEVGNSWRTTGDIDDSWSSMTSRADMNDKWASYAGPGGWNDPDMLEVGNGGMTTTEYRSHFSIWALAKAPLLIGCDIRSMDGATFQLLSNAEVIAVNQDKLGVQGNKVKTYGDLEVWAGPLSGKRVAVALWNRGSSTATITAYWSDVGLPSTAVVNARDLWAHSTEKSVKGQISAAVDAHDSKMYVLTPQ

COc1ccc2[nH]cc(CCN)c2c1
inactive: outcome [1] | outcome [2] | Potency [3] | Potency [4] | Potency [5] | Potency [6] | Potency [7]

CN(N=O)c1cc(O)ccc1O
active: Potency [3] 1.41 µM | Potency [4] 14.1 µM
inactive: outcome [1] | outcome [8] | outcome [2] | Potency [5] | Potency [6]

C[C@H](Cc1ccc2c(c1)OC(C(=O)O)(C(=O)O)O2)NC[C@H](O)c1cccc(Cl)c1
inactive: outcome [2] | Potency [3] | Potency [4] | Potency [5] | Potency [6] | Potency [7]

NC(=O)c1cc(N2CC2)c([N+](=O)[O-])cc1[N+](=O)[O-]
inactive: outcome [1] | outcome [9] | outcome [2] | Potency [3] | Potency [4] | Potency [5] | Potency [6]

CCN(CC)c1ncnc2c1ncn2[C@@H]1O[C@H](COP(=O)(O)OP(=O)(O)C(Br)(Br)P(=O)(O)O)[C@@H](O)[C@H]1O
inactive: outcome [2] | Potency [3] | Potency [4] | Potency [5] | Potency [6] | Potency [7]

CN(N=O)c1ccc(O)c(O)c1
-25.4%: max response [10, 21]
active: Potency [4] 14.1 µM | Potency [5] 8.91 µM
inactive: outcome [1] | outcome [2] | activity change, negative = inhibition [10] -1.9% | Potency [6]
-24.9%: max response [10, 22]

O=S1(=O)N(CCN2CC=C(c3c[nH]c4cc(F)ccc34)CC2)c2cccc3c2N1CCC3
inactive: outcome [1] | outcome [2] | Potency [3] | Potency [4]
active: Potency [6] 1.41 µM | Potency [7] 1.41 µM

O=C1CC[C@@]2(O)C3Cc4ccc(O)c5c4C2(CCN3CC2CC2)[C@H]1O5 (some centres not stated)
inactive: outcome [2] | Potency [3] | Potency [4] | Potency [5] | Potency [6] | Potency [7]

NCC(CP(=O)(O)O)c1ccc(Cl)cc1 (configuration not stated)
inactive: outcome [2] | activity change, negative = inhibition [10] -3.32% | Potency [4] | Potency [6] | Potency [7]
-42.3%: max response [10, 21]
-42.6%: max response [10, 22]

CN1CCC(c2c[nH]c3ccc(O)cc23)CC1
19.5% and 47.8%: max response [10, 21]
inactive: outcome [1] | outcome [8] | outcome [2] | activity change, negative = inhibition [10] 2.83% and 0.677% | Potency [4]
24% and 52.3%: max response [10, 22]

CCCN1CCCC2Cc3[nH]ncc3CC21 (configuration not stated)
inactive: outcome [2] | Potency [3] | Potency [4] | Potency [5] | Potency [6] | Potency [7]

CCOC(=O)c1ncn2c1[C@@H]1CCCN1C(=O)c1cc(OC)ccc1-2
active: Potency [6] 7.94 µM
inactive: outcome [2] | Potency [3] | Potency [4] | Potency [5] | Potency [7]

C[C@@H]1O[C@H](C[N+](C)(C)C)CS1
inactive: outcome [1] | outcome [2] | Potency [3] | Potency [4] | Potency [5] | Potency [6] | Potency [7]

Oc1ccc2c3c1O[C@H]1c4[nH]c5ccccc5c4C[C@@]4(O)C(C2)N(CC2CC2)CCC314 (some centres not stated)
active: Potency [6] 8.91 µM | Potency [7] 8.91 µM
inactive: outcome [2] | Potency [3] | Potency [4] | Potency [5]

NCCc1c[nH]c2ccc(C(N)=O)cc12
inactive: outcome [1] | outcome [8] | outcome [9] | outcome [2] | activity change, negative = inhibition [10] -0.884% | Potency [4] | Potency [6] | Potency [7]
1.87%: max response [10, 22]
2.92%: max response [10, 21]

O=C1C=CC(=O)C=C1
active: Potency [11] 39.8 µM | Potency [12] 39.8 µM | Potency [15] 39.8 µM | Potency [16] 31.6 µM | Potency [3] 14.1 µM
inactive: Potency [13] | Potency [14] | Potency [17] | outcome [1] | Potency [18] | outcome [9] | outcome [2] | Potency [4] | Potency [5] | Potency [6] | Potency [7]

NCCc1ccc(S(=O)(=O)F)cc1
inactive: outcome [1] | outcome [2] | Potency [3] | Potency [4] | Potency [5] | Potency [6] | Potency [7]

CO[C@H]1CC=C2CCN3CCC4=C(CC(=O)OC4)[C@]23C1
inactive: outcome [2] | Potency [3] | Potency [4] | Potency [6] | Potency [7]

CC(C)(C)c1o[nH]c(=O)c1CC(N)C(=O)O (configuration not stated)
inactive: outcome [2] | Potency [3] | Potency [4] | Potency [6] | Potency [7]

Clc1ccc(Cl)cc1
inactive: activity change, negative = inhibition [10] 0.214%
11.5%: max response [10, 22]
8.86%: max response [10, 21]

COc1ccc2c(c1)C13CCCCC1C(C2)N(C)CC3 (configuration not stated)
active: Potency [6] 3.16 µM
inactive: outcome [2] | Potency [4] | Potency [5]

[N-]=[N+]=CC(=O)OCC(N)C(=O)O (configuration not stated)
inactive: activity change, negative = inhibition [10] 10.5%
14.1%: max response [10, 21]
29.9%: max response [10, 22]

CC(N)Cc1ccc(O)cc1 (configuration not stated)
11.5%: max response [10, 21]
inactive: activity change, negative = inhibition [10] 1.02%
13.9%: max response [10, 22]

C=CCC1(C(C)CCC)C(=O)N=C(S)NC1=O (configuration not stated)
inactive: activity change, negative = inhibition [10] 5.57%
20.4%: max response [10, 22]
14.6%: max response [10, 21]

NC(Cc1cc(O)c(O)cc1O)C(=O)O (configuration not stated)
active: Potency [4] 7.94 µM
inactive: outcome [2] | Potency [7]

ClC1C(Cl)C(Cl)C(Cl)C(Cl)C1Cl (configuration not stated)
inactive: activity change, negative = inhibition [10] 9.37%
11.2%: max response [10, 21]
20.6%: max response [10, 22]

CC(=O)NBr
inactive: outcome [1] | outcome [2] | Potency [4] | Potency [5] | Potency [6] | Potency [7]

CCCn1c(=O)c2[nH]c(C3CCCC3)nc2n(CCCOC(=O)c2ccc(S(=O)(=O)F)cc2)c1=O
active: Potency [6] 12.6 µM
inactive: outcome [1] | outcome [9] | outcome [2] | Potency [4] | Potency [5]

CCCC(C)C1(CC)C(=O)NC(=O)NC1=O (configuration not stated)
-11.5%: max response [10, 21]
inactive: activity change, negative = inhibition [10] 5.49%
-3.32%: max response [10, 22]

NNC(N)=O
inactive: Potency [11] | Potency [12] | Potency [13] | Potency [14] | Potency [19] | Potency [20] | Potency [15] | Potency [16] | Potency [17] | outcome [1] | Potency [18] | outcome [2] | Potency [4] | Potency [6] | Potency [7]
